Screening results: PubChem, several laboratories
Sampled rows, rich in hits. Any-hit rate of the full collection: about 27%.
sEH act: increases human soluble epoxide hydrolase activity. P34913. AID 717. purified human sEH enzymatic activity, activator screen. 91,000 compounds, 0.04% hits. activation, % at 2 µM; in the data active = activation above about 37%
CYP2C19 activ: cytochrome P450 2C19 (human) activation; P33261; recombinant CYP2C19, luciferin-H EGE luminescence; hits give high values; 0 = fully inhibited enzyme, 1 = untreated enzyme; activation factor at 5 µM; 96,000 tested, under 10 active; AID 1025;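 active = activation factor of at least 2 at 5 µM in the primary screen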;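 also: 0 = wells with 2.5 mM tranylcypromine and 1 = vehicle-only wells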
Target sequence (P33261 whole entry, looked up): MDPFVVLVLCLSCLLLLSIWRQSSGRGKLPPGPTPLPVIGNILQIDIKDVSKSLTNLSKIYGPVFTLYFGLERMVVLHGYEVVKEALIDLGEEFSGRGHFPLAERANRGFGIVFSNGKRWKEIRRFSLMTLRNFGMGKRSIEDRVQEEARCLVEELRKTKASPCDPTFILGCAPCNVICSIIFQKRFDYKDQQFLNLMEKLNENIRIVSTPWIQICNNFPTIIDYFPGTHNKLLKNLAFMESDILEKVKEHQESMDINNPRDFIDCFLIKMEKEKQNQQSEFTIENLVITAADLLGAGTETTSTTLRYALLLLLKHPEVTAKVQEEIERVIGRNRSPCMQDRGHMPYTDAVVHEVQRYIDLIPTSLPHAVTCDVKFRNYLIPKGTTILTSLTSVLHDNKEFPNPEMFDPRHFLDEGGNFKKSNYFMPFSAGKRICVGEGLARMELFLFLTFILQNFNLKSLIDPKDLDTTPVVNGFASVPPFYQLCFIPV
CYP2C9 activ: increases human cytochrome P450 2C9 activity; P11712; 96,000 compounds, 1.4% hits; AID 1024; activation factor at 5 µM; recombinant CYP2C9, luciferin-H conversion, luminescence; hits give high values; factor 1 = untreated enzyme, 0 = blocked;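 active = activation factor of 2 or more for CYP2C9 at a 5 µM dose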;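 also: 0 = sulfaphenazole-blocked wells and 1 = vehicle-only wells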
CYP2C9 inh: inhibitors of human CYP2C9 | P11712 | AID 777 | 96,000 compounds, 20% hits | inhibition, % at 5 µM | CYP2C9 Supersomes, luciferin-H conversion, luminescence;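 active = blocking of liver enzyme CYP2C9 beyond about 50% at 5 µM, limit read from the data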
sEH inh: blocks human soluble epoxide hydrolase activity | AID 707 | recombinant human sEH enzymatic activity assay | inhibition, % at 2 µM | P34913 | 91,000 compounds, 0.34% hits; in the data active = inhibition above about 80%
CYP2C19 inhib: human CYP2C19 inhibition; CYP2C19 Supersomes, luciferin-H EGE luminescence, 30 min; inhibition, % at 5 µM; 96,000 compounds, 21% hits; AID 778;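 active = CYP2C19 inhibition above a set limit at 5 µM in the primary screen, cut at about 50% in these data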;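 also: plate controls were negative control wells for no effect and 2.5 mM tranylcypromine positive control for full effect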
* = called active by the depositor.

`CCOC(=O)C(O)(c1cn(C)c2ccccc12)C(F)(F)F` (stereo unspecified) gave sEH act -8.4, CYP2C19 activ 0.9, CYP2C9 activ 2.6*, CYP2C9 inh -163.7, sEH inh 8.2 and CYP2C19 inhib 9.4.
For CC(C)OCCCNC(=O)c1c(N)n(CC2CCCO2)c2nc3ccccc3nc12 (stereo unspecified) the results were sEH act 6.3, CYP2C19 activ 0.3, CYP2C9 activ 0.2, CYP2C9 inh 84.9*, sEH inh -11.0 and CYP2C19 inhib 66.6*.
Cc1cccn2c(=O)c3cc(C(=O)N4CCC5(CC4)OCCO5)n(C)c3nc12 was read as sEH act -4.0, CYP2C19 activ 0.9, CYP2C9 activ 1, CYP2C9 inh 3.0, sEH inh 4.0 and CYP2C19 inhib 5.5.
For Cc1ccc(N(C)C(=O)Oc2ccc(C(=O)c3ccc(Cl)cc3)cc2)cc1 the results were sEH act 13.4, CYP2C19 activ 0.5, CYP2C9 activ 0.4, CYP2C9 inh 59.7*, sEH inh -11.1 and CYP2C19 inhib 50.4*.
Screening CCOC(=O)N1CCN(C(C)C(=O)c2c[nH]c3ccccc23)CC1 (stereo unspecified) returned sEH act 12.7, CYP2C19 activ 0.1, CYP2C9 activ 0.2, CYP2C9 inh 83.7*, sEH inh -15.4 and CYP2C19 inhib 92.4*.
CN(C)c1ccc(C(=O)c2ccc(N(C)C)cc2)cc1 was read as sEH act 4.2, CYP2C19 activ 0.3, CYP2C9 activ 2.2*, CYP2C9 inh -115.5, sEH inh -2.0 and CYP2C19 inhib 66.3*.
Screening O=c1cccc2n1CC1CC2CN(Cc2ccc3c(c2)OCO3)C1 (stereo unspecified) returned CYP2C19 activ 0.4, CYP2C9 activ 0.5, CYP2C9 inh 52.2* and CYP2C19 inhib 57.4*.
O=C(Cc1ccccc1)OC(COCc1ccccc1)CN1CCOCC1 (stereo unspecified) was read as sEH act 5.2, CYP2C19 activ 0.3, CYP2C9 activ 0.6, CYP2C9 inh 44.5, sEH inh -3.8 and CYP2C19 inhib 72.7*.
For ClCCNc1nc2ccc(Cl)cc2[nH]1 the results were sEH act 9.5, CYP2C19 activ 0.7, CYP2C9 activ 0.9, CYP2C9 inh 12.2, sEH inh -10.2 and CYP2C19 inhib 26.7.
`COc1ccc(N2CCN(CCCN)CC2)cc1` gave sEH act 25.9 and sEH inh -25.0.
Screening CCN(CC)CCN=Cc1c(O)n(Cc2ccccc2)c(=O)[nH]c1=O returned sEH act 7.4, CYP2C19 activ 1, CYP2C9 activ 0.8, CYP2C9 inh 18.5, sEH inh -11.3 and CYP2C19 inhib -2.8.
`CCC(=NCCCN(CC)CC)c1c(O)n(C2CCCCC2)c(=O)[nH]c1=O` gave sEH act -3.9, CYP2C19 activ 0.4, CYP2C9 activ 0.9, CYP2C9 inh 7.8, sEH inh 5.5 and CYP2C19 inhib 56.3*.
For CC(C)c1ccc(N2C(=O)NC(=O)/C(=C\c3cnc(-c4ccccc4)nc3)C2=O)cc1 the results were sEH act -16.9, CYP2C19 activ 0.7, CYP2C9 activ 0.8, CYP2C9 inh 23.8, sEH inh 19.4 and CYP2C19 inhib 28.1.
Screening CCOc1ccc(N=Cc2c(O)n(C(C)(C)C)c(=O)[nH]c2=O)cc1 returned sEH act 2.8, CYP2C19 activ 0.8, CYP2C9 activ 0.9, CYP2C9 inh 7.1, sEH inh -0.8 and CYP2C19 inhib 19.4.
Screening OCC12COC3c4ccccc4C(OC1)N32 (stereo unspecified) returned CYP2C19 activ 0.9, CYP2C9 activ 1, CYP2C9 inh -4.6 and CYP2C19 inhib 6.5.
Screening NCC(CC(=O)O)C1CCCCC1 (stereo unspecified) returned sEH act -2.9, CYP2C19 activ 0.9, CYP2C9 activ 1, CYP2C9 inh -4.7, sEH inh 4.7 and CYP2C19 inhib 8.6.
For O=P(N1CCCCC1)(N1CCCCC1)C(Cl)(Cl)Cl the results were sEH act 3.3, CYP2C19 activ 0.6, CYP2C9 activ 0.5, CYP2C9 inh 45.8, sEH inh -3.2 and CYP2C19 inhib 35.8.
C[C@H]1CCC[C@@H](O)CCC/C=C/c2cc(O)cc(O)c2C(=O)O1 was read as sEH act -5.1, CYP2C19 activ 0.1, CYP2C9 activ 0.2, CYP2C9 inh 77.6*, sEH inh 4.7 and CYP2C19 inhib 89.1*.
`CCOc1cc(C=C2C(=O)NC(=O)NC2=O)ccc1OS(=O)(=O)c1ccccc1` gave sEH act -9.5, CYP2C19 activ 0.5, CYP2C9 activ 1, CYP2C9 inh 4.7, sEH inh 6.2 and CYP2C19 inhib 54.2*.
For Cc1ccc(-c2nc3ccc(Cl)cc3n2OC(=O)N(C)C)cc1 the results were sEH act -2.9, CYP2C19 activ 1, CYP2C9 activ 1, CYP2C9 inh -4.0, sEH inh 5.9 and CYP2C19 inhib -1.4.
For COc1ccc(CCNC(C)CCc2ccc(OC)cc2)cc1 (stereo unspecified) the results were sEH act 5.9, CYP2C19 activ 0.4, CYP2C9 activ 1, CYP2C9 inh -1.6, sEH inh -8.9 and CYP2C19 inhib 55.1*.
`CN1C(=O)c2ccccc2Sc2ccc(C(=O)N3CCC4(CC3)OCCO4)cc21` gave sEH act -3.6, CYP2C19 activ 1, CYP2C9 activ 0.7, CYP2C9 inh 28.1, sEH inh 3.8 and CYP2C19 inhib 0.5.
`CNC(C(=O)c1ccccc1)C(OC(C)C)c1ccc(Cl)cc1` (stereo unspecified) gave sEH act -2.3, CYP2C19 activ 0.4, CYP2C9 activ 0.6, CYP2C9 inh 36.8, sEH inh 2.0 and CYP2C19 inhib 62.8*.
`CCn1c(=O)cc(SCC(=O)N2CCC3(CC2)OCCO3)c2ccccc21` gave sEH act -2.9, CYP2C19 activ 0.6, CYP2C9 activ 2.2*, CYP2C9 inh -119.8, sEH inh 3.7 and CYP2C19 inhib 39.0.
`CCC(=O)c1c(O)n(C2CCCCCC2)c(=O)[nH]c1=O` gave sEH act -11.2, CYP2C19 activ 0.8, CYP2C9 activ 0.8, CYP2C9 inh 19.5, sEH inh 12.6 and CYP2C19 inhib 17.8.
`O=P1(Nc2ccc(F)cc2)COc2ccccc2OC1` gave CYP2C19 activ 0.4, CYP2C9 activ 1.1, CYP2C9 inh -11.0 and CYP2C19 inhib 63.8*.
For Fc1ccc(CCNCc2ccccc2Cl)cc1 the results were sEH act -6.7, CYP2C19 activ 0, CYP2C9 activ 0.9, CYP2C9 inh 9.8, sEH inh 8.1 and CYP2C19 inhib 96.0*.
O=C(Cn1c2c(c(-c3ccccc3Cl)cc1=O)CCC2)N1CCC2(CC1)OCCO2 was read as sEH act -6.0, CYP2C19 activ 0.9, CYP2C9 activ 0.5, CYP2C9 inh 48.4, sEH inh 9.1 and CYP2C19 inhib 12.5.
Screening COc1ccc(S(=O)(=O)NC(CC(=O)N2CCC3(CC2)OCCO3)c2ccco2)cc1 (stereo unspecified) returned sEH act -6.7, CYP2C19 activ 0.2, CYP2C9 activ 0.5, CYP2C9 inh 51.1*, sEH inh 5.0 and CYP2C19 inhib 75.9*.
For C=Cn1ccnc1P(=S)(c1nccn1C=C)C1CCCCC1 the results were sEH act 1.2, CYP2C19 activ 0.3, CYP2C9 activ 0.9, CYP2C9 inh 14.7, sEH inh 0.4 and CYP2C19 inhib 70.3*.
